Experimental data reported in paper PMC5540273 (PLoS ONE, 2017).

Experiments:
Details in all cases: concentration: 1 μM, replicates: in singlicate; n = 1
CAMK1 = test system: CAMK1
CAMK2A = test system: CAMK2A
CAMK2B = test system: CAMK2B
CAMK2D = test system: CAMK2D
CAMK2G = test system: CAMK2G
CAMK4 = test system: CAMK4
CAMKK1 = test system: CAMKK1
CAMKK2 = test system: CAMKK2
CASK = test system: CASK
CDC2L1 = test system: T1, CDC2L1
T1 construct: gene CDK11B

CDC2L2 = test system: CDC2L2
CDC2L5 = test system: T2, CDC2L5
T2 construct: gene CDK13

CDK11 = test system: T3, CDK11
T3 construct: gene CDK19

CDK2 = test system: CDK2
CDK3 = test system: CDK3
CDK4-cyclinD1 = test system: CDK4-cyclinD1
CDK4-cyclinD3 = test system: CDK4-cyclinD3
CDK4 = test system: CDK4
CDK5 = test system: CDK5
CDK7 = test system: CDK7
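Further: KINOMEscan kinase panel screen.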

Structure (SMILES)	%Inh (CAMK1) [%]	%Inh (CAMK2A) [%]	%Inh (CAMK2B) [%]	%Inh (CAMK2D) [%]	%Inh (CAMK2G) [%]	%Inh (CAMK4) [%]	%Inh (CAMKK1) [%]	%Inh (CAMKK2) [%]	%Inh (CASK) [%]	%Inh (CDC2L1) [%]	%Inh (CDC2L2) [%]	%Inh (CDC2L5) [%]	%Inh (CDK11) [%]	%Inh (CDK2) [%]	%Inh (CDK3) [%]	%Inh (CDK4-cyclinD1) [%]	%Inh (CDK4-cyclinD3) [%]	%Inh (CDK4) [%]	%Inh (CDK5) [%]	%Inh (CDK7) [%]
O=C(Nc1n[nH]c2nc(-c3ccc(O)cc3)ccc12)C1CC1 [SB-710363]	0	19	19	5	0	0	8	17	31	0	0	69	0	75	84	83	78	0	0	41
COc1ccc(Nc2nccc(N3CCC(NC(=O)Nc4cccc(OC)c4)C3)n2)cc1 (centres unmarked) [GSK1379742]	0	0	0	2	9	4	5	4	13	0	0	0	56	0	27	0	0	13	0	0
CC(=O)N1CCN(c2ccc(Nc3nccc(-c4sc(C(C)C)nc4-c4cccc(NS(=O)(=O)c5cccc(Cl)c5)c4)n3)cn2)CC1 [GSK1660437]	34	0	0	0	0	0	0	0	0	0	0	21	0	97.1	98.6	79	4	76	100	59
COc1cc(Nc2nccc(-c3c(-c4cccc(NC(=O)c5c(F)cccc5F)c4)nn4ncccc34)n2)cc(OC)c1OC [GSK327238]	58	0	0	10	19	0	24	18	14	16	15	0	0	0	4	0	97.4	21	0	0
CSc1cccc2c(-c3ccncn3)c(-c3ccc(F)cc3)nn12 [GW514786]	0	0	0	0	10	0	0	0	45	0	17	0	8	11	9	13	0	15	0	2
O=C(Nc1cccc(-c2nn3ccccc3c2-c2ccnc(Nc3cccc(F)c3)n2)c1)c1c(F)ccc(F)c1Cl [GSK357952]	12	0	0	0	0	13	0	0	4	0	0	0	0	0	1	0	0	53	0	0
COc1ccc(Nc2nccc(NCCNC(=O)c3cc4ccccc4s3)n2)cc1 [GSK1379896]	4	0	0	0	16	0	0	0	5	0	1	0	10	0	5	0	0	13	0	0
Cl.Cl.NCC(NC(=O)c1cc(-c2ccccc2)c(-c2ccnc3[nH]ccc23)s1)c1ccccc1 (centres unmarked) [GSK1321561]	4	0	0	5	0	0	15	10	13	0	11	0	8	0	8	0	0	27	0	0
Cn1cc(-c2ccc3c(c2)CCN3C(=O)Cc2cccc(F)c2)c2c(N)ncnc21 [GSK2603358]	79	0	0	16	34	0	26	29	17	0	21	0	96.7	0	7	2	0	17	0	0
O=C(Nc1cccc(Oc2ccc3nc(NC(=O)C4CC4)cn3n2)c1)c1ccccc1C(F)(F)F	7	100	100	1	0	0	1	0	6	0	14	25	1	0	21	24	0	0	0	0
